Source: PubChem BioAssay (National Center for Advancing Translational Sciences (NCATS))
GoLoco inh red – blocks human Gai1 binding to RGS12 GoLoco peptide, red readout. AID 880. Gai1:RGS12 GoLoco peptide FP, rhodamine, 10 min. actives 0.44% (n = 230,000). Potency, µM (doses to about 61.6 µM), for the others: at the highest dose activity, negative = inhibition, actives largely listed as inhibitors. P63096; active = well fitted inhibition curve with a large enough effect, not every such curve was filed as active; inactive = no such curve, though single readings can be large or run the other way; note: nearly all actives have a fitted effect of over 30% in size
L3MBTL1 inh – L3MBTL1 (human) inhibition; Potency, µM (top dose mostly 57.1 µM), for inactives: top-dose activity, negative = inhibition, actives largely listed as inhibitors; AlphaScreen L3MBTL1–H3K9me1 peptide binding; Q9Y468; AID 485360; actives 0.66% (n = 230,000); note: nearly all actives have a fitted effect of over 60% in size
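Read-out is AlphaScreen signal from streptavidin donor and nickel chelate acceptor beads (10 ug/mL final each) bridging L3MBTL1 (50 nM) and biotinylated K9-monomethylated H3(1-15) peptide (75 nM), after 30 min compound exposure at room temperature.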
KDM4E inh – inhibitors of human JMJD2E histone demethylase; Potency, µM (series often up to 57.1 µM), for the others: at the highest dose activity change, negative = inhibition, most hits filed as inhibitors; B2RXH2; JMJD2E catalytic domain, FDH-coupled NADH fluorescence (FDH is formaldehyde dehydrogenase); actives 1.6% (n = 230,000); active = well fitted inhibition curve with a large enough effect, not every such curve was filed as active; inconclusive = small, poorly fitted or top-dose-only effect, or another doubt; inactive = no such curve, though single readings can be large or run the other way;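 note: 0% = wells with enzyme and -100% = buffer wells without enzyme; nearly all actives have a fitted effect of over 50% in size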
APE1 inh – blocks human APE1 abasic DNA cleavage; Potency, µM (top dose mostly 65.8 µM), without a hit: top-dose activity change, negative = inhibition, hits mostly inhibitors; actives 0.35% (n = 350,000); P27695; AID 2517; recombinant APE1, TAMRA/BHQ-2 abasic DNA cleavage fluorescence;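 note: plate controls were vehicle for no effect and reference inhibitor for full effect; nearly all actives have a fitted effect of over 55% in size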
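Substrate: short duplex with […] THF abasic site, 5'-TAMRA and 3'-BHQ-2, 50 nM final. APE1 at 0.75 nM, preincubated 15 min RT with compound. Fluorescence increase from first to third read measured activity.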
BLM inh – Bloom syndrome helicase (human) inhibition; Potency, µM (highest dose often 56.1 µM), without a hit: at the highest dose activity change, negative = inhibition, usual class: inhibitors; actives 0.2% (n = 350,000); recombinant BLM DNA unwinding, fluorescence dequenching; AID 2528;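 note: plate controls were vehicle for no effect and no enzyme for full effect; nearly all actives have a fitted effect of over 35% in size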
Target sequence (P54132 whole entry, looked up): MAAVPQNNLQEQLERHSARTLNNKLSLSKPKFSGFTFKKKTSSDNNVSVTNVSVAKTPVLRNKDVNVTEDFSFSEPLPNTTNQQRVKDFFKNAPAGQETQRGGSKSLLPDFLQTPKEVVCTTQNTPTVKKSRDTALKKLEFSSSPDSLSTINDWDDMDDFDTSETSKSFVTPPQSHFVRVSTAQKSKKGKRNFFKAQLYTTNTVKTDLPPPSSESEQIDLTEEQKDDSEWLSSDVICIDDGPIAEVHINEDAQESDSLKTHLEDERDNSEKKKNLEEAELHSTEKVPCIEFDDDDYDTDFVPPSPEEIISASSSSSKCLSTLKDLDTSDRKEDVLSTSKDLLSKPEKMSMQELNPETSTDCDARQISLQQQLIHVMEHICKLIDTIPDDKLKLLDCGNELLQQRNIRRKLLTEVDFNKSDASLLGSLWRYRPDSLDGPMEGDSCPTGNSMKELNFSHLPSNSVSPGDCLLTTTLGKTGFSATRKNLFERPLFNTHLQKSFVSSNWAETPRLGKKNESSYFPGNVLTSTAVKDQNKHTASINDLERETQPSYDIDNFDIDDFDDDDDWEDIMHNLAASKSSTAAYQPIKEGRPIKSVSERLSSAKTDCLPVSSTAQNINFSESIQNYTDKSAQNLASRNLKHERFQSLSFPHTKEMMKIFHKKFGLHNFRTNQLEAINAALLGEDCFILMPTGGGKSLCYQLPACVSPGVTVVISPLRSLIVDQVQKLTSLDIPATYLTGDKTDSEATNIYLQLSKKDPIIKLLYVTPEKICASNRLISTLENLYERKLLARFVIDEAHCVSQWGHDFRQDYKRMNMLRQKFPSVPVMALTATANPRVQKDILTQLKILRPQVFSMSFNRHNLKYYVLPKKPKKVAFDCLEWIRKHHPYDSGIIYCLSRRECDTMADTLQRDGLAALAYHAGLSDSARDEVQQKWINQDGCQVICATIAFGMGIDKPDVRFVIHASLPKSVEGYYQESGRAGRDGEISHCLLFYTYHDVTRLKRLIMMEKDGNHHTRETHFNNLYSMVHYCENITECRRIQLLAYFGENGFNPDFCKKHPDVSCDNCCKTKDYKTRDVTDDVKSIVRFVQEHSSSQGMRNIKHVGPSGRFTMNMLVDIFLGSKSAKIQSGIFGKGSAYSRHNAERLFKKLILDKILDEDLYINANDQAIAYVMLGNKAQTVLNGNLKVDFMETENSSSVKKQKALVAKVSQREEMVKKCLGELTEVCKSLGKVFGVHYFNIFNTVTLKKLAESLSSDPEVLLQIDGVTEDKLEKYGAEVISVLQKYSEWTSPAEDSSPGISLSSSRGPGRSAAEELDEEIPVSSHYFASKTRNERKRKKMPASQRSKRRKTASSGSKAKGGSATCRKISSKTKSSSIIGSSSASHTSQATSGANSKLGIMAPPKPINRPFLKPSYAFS
RECQ1 helicase – blocks DNA unwinding by human RECQ1; P46063; RECQ1 DNA unwinding, red fluorescence kinetic read; Potency, µM (top dose mostly 57.3 µM), for the others: top-dose activity, negative = inhibition, hits mostly inhibitors; actives 0.54% (n = 240,000);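 note: plate controls were vehicle for no effect and no enzyme for full effect; nearly all actives have a fitted effect of over 30% in size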
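50 nM RECQ1T1 preincubated 15 min with compound in Tris pH 8.0 buffer with MgCl2, DTT, Tween-20 and 2.5 ug/ml poly(dI-dC); started with 200 nM TAMRA/BHQ-2 forked duplex and 2 mM ATP. Unwinding read as fluorescence (525/598 nm), two reads 2 h apart.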
* = called active by the depositor; i = inactive; ? = inconclusive; nt = no result shown; [ ] = remark or other dose. The sample as a whole holds a higher share of hits than the screen did. Unless noted, calls come from the whole dose curve; as a rule, active = well fitted curve in the direction sought with a large enough effect; inconclusive = small, poorly fitted or top-dose-only effect, or another doubt; inactive = no such curve, though single readings can be large; an effect the other way counts as inactive or inconclusive. Unless noted, % is set by controls: 0 for no effect and ±100 for the full control effect; potency is the fitted concentration of half-maximal effect.

SMILES | GoLoco inh red | L3MBTL1 inh | KDM4E inh | APE1 inh | BLM inh | RECQ1 helicase
O=C(Cn1cnc([N+](=O)[O-])n1)N/N=C/c1cc(Cl)ccc1O | 4.6% | 17.8µM* | 22.4µM* | 0.7% | 0.5% | -6.8%
Cc1ccc(NC(=O)C(c2ccccc2)N2CCN(CC(=O)N3CCOCC3)CC2)cc1Cl (stereo not drawn) | nt | -0.6% | nt | 10.6µM* | nt | nt
O=c1c2ccccc2c(C=Nc2ccccc2O)c(O)n1-c1nccs1 | 15.4% | 5.1% | -3.5% | 1.2% | -5.4% | -1.3%
CCOC(=O)C1CCN(Cc2ccc(O)c3ncccc23)CC1 | 0.3% | 28.2µM* | 8.91µM* | -8.9% | -12.9% | i
Nc1cnccc1C(=O)O | -76.8% | ? | 0.631µM* | ? | -13.0% | i
O=C(CCC(=O)Nc1ccc(Br)cc1)N/N=C/c1cc([N+](=O)[O-])ccc1O | 6.1% | -2.3% | ? | 2.3% | -4.2% | i
CCCCCCNC(=O)N[C@@H](C(=O)NCCC[C@H]1CN2C(=NC[C@@H]2Cc2ccccc2)N1CCc1cccc(OC)c1)C(C)C | 14.1µM* | nt | ? | 0.7% | 4.2% | i
COC(=O)c1cc(OC)nc(OC)c1 | 2.1% | 2.9% | ? | 2.8% | -0.1% | -9.3%
CSc1nsc(/C=C/Nc2ccc(F)cc2F)c1C#N | 17.7% | ? | ? | -11.2% | -20.6% | i
COC(=O)N1C(c2ccccc2)=Cc2ccccc2C1CC(C)=O (stereo not drawn) | 4.0%[14.2 µM] | nt | -25.6%[11.4 µM] | -3.3%[12.4 µM] | 2.0%[12.4 µM] | 0.0%[11.5 µM]
Cc1ccccc1-c1nnnn1C1CCS(=O)(=O)C1 (stereo not drawn) | 17.8% | -2.0% | 2.3% | 2.4% | -8.6% | i
CN(C)c1ccc(C(c2ccc(N(C)C)cc2)c2ccc([N+](=O)[O-])cc2)cc1 | -5.6%[14.2 µM] | 28.2µM* | -6.1% | -5.7% | -12.3% | 6.2%
O=C(O)c1ccc(CSc2nnc(-c3cccc([S+](=O)([O-])NC4CCCC4)c3)n2-c2ccccc2)cc1 | nt | nt | nt | 31.9% | nt | nt
COCc1[nH]c(=S)c(C#N)cc1C(=O)OC | -25.7% | -4.9% | 25.1µM* | 8.8% | -3.7% | 17.4%
COc1ccc(-c2nc(C#N)c(NCCCN3CCOCC3)o2)cc1 | -7.5% | -10.0% | 5.01µM* | ? | 4.6% | -4.4%
COc1ccccc1NC(=O)Cn1c(=O)n(-c2ccccc2Cl)c(=O)c2sc3ccccc3c21 | nt | nt | nt | nt | -5.4% | nt
CC(=O)NC(c1cccs1)c1cc(Cl)c2ccccc2c1O (stereo not drawn) | nt | -11.9% | nt | 20.1% | nt | nt
NC(=O)C1CCN(c2nc(-c3ccc(N4CCCCC4)nc3)cs2)CC1 | nt | nt | nt | 8.8% | nt | nt
CCOc1ccc(NC(=O)CCc2c(C)nc3c4c(C)cc(C)nc4nn3c2C)cc1 | nt | nt | nt | nt | 0.6% | nt
COC1C=CO[C@@]2(C)Oc3c(C)c(O)c4c(O)c(c(C=NN5CCN(C)CC5)c(O)c4c3C2=O)NC(=O)/C(C)=C\C=CC(C)C(O)[C@@H](C)C(O)C(C)[C@H](OC(C)=O)C1C (stereo partly drawn) | 4.7% | nt | 12.6µM* | nt | -1.7% | -4.3%
O=C(OCCCN1CCOCC1)c1ccc(O)c(O)c1 | 8.0% | -0.9% | 15.8µM* | 1.8% | -2.5% | -2.1%
COC(=O)c1sc2cccc(F)c2c1S(=O)(=O)NCc1ccccc1Cl | nt | nt | nt | nt | -6.2% | nt
O=C(O)C1CCCCC1C(=O)Nc1cccc(Br)c1 (stereo not drawn) | nt | 12.6µM* | nt | 0.474µM* | nt | nt
CCn1ccc2cc(S(=O)(=O)N3CCCN(C(=O)Nc4ccccc4OC)CC3)ccc21 | nt | nt | nt | nt | -2.0% | nt
O=C(O)c1cc(N2N=C(C(F)(F)F)/C(=C/C=C/c3ccco3)C2=O)ccc1Cl | 175.4% | 1µM* | 2.5% | 0.8% | ? | 17.4%
SMILES | GoLoco inh red | L3MBTL1 inh | KDM4E inh | APE1 inh | BLM inh | RECQ1 helicase
Cc1cc(SCC(=O)c2ccc3c(c2)OCO3)nc2ccccc12 | 37.6% | nt | -8.7% | -3.1% | -5.0% | -14.1%
CC1=C(CCC(=O)O)c2cc3nc(cc4[nH]c(cc5[nH]c(cc1n2)c(C)c5C(C)O)c(C)c4C(C)O)C(C)=C3CCC(=O)O (stereo not drawn) | 12.6µM* | nt | -0.6% | ? | -7.6% | -23.8%
O=C(O)c1ccnc2c(O)cccc12 | nt | 12.6µM* | nt | -10.1% | nt | nt
NS(=O)(=O)c1ccc(N=Nc2ccc(O)c3ncccc23)cc1 | nt | nt | nt | 36.7% | -17.2% | nt
CC(C)n1c(SCC(=O)Nc2nncs2)nnc1-c1ccco1 | nt | nt | nt | 13.4µM* | -20.5% | nt
CC(=O)N/N=C/c1cc(C(C)(C)C)cc(/C=N/NC(C)=O)c1O | 13.8% | -11.4% | 22.4µM* | 12.6% | 1.8% | -4.0%
COc1ccc(CN2C(=O)c3cccnc3C2Nc2cc(Cl)c(OC)cc2OC)cc1 (stereo not drawn) | 27.2% | ? | 15.8µM* | 0.6% | -2.9% | i
COc1ccc(-c2cc(C(=O)Oc3ccccc3)c3cc(C)ccc3n2)cc1 | nt | nt | nt | nt | -4.1% | nt
O=C(N/N=C/c1ccc([N+](=O)[O-])o1)C(=O)Nc1ccc(C(=O)O)cc1 | 0.5% | -16.8% | 0.7% | -8.3% | -1.5% | -4.5%
CSc1nsc(/C=C/Nc2ccc(C(=O)O)cc2)c1C#N | 15.5% | -13.4% | 22.4µM* | ? | 28.2µM* | -5.7%
Cc1cccc(C)c1NC(=O)CSCC(=O)O | 0.7% | 1.3% | 3.5% | -3.3% | 0.2% | i
CCc1ccc(S(=O)(=O)Nc2cc(SCC(=O)O)c(O)c3ccccc23)cc1 | 8.1% | ? | ? | 0.5% | 17.8µM* | -5.6%
O=C(N=C1SCC(=O)N1c1ccccc1)c1ccco1 | 116.3% | nt | 0.6% | 5.8% | -2.0% | i
COC(=O)CCCC1=CC2=C(c3ccccc3)C(=O)C(C)(OC(=O)C3CCCC3)C(=O)C2=CN1Cc1ccco1 (stereo not drawn) | -6.7%[14.2 µM] | nt | 17.8µM* | -5.8%[12.4 µM] | -9.7%[12.4 µM] | i[11.5 µM]
COc1ccc(OC)c(CCNc2ncnc3onc(-c4ccc(F)cc4)c23)c1 | nt | nt | nt | nt | -10.0% | nt
CC(=O)Nc1ccc2ccccc2c1 | -3.9% | nt | 1.7% | -9.2% | -2.9% | -2.2%
O=C(O)CCC(=O)N1CCc2cc(S(=O)(=O)N3CCC(Cc4ccccc4)CC3)ccc21 | 15.2% | nt | -7.9% | -1.0% | -15.8% | -3.5%
O=[N+]([O-])c1cc(Cl)ccc1Nc1ccccc1 | nt | 28.2µM* | nt | 0.1% | -3.9% | nt
COc1cc(/C=C2/C(=O)c3cccc([N+](=O)[O-])c3C2=O)c(Br)cc1O | 19.9% | -15.3% | -24.5% | ? | -19.3% | 25.1µM*
COc1ccc(-c2c(-c3ccc(OCC(=O)NN)cc3O)n[nH]c2C(F)(F)F)cc1 | 13.4% | -7.4% | -5.8% | -3.0% | 12.6µM* | 4.1%
